Among the test systems are SK-MEL-2 melanoma; EKVX NSCLC; UO-31 renal; TK-10 renal; ACHN renal; CAKI-1 renal; A498 renal; CCRF-CEM leukemia; MOLT-4 leukemia.
Assay in all cases: NCI-60 one-dose screen, 48 h (100 = growth as untreated, 0 = no growth, -100 = all killed)
Common to all, as to settings: 10 µM unless noted

Compounds without any hit were thinned out: in the full panel of roughly 83,000, 20% have a hit.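 Negative percent growth values reflect cell death: -40 means 40% of the cells present at the start died, and -100 means all died.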 Unmarked numbers belong to inactive results. Activity calls are given as the source filed them. Rule for the calls: active = growth percent below 10; inactive = the rest.

Turning to `O=S(=O)(Nc1cccc(-n2cnc3cc(-c4ccc(O)cc4)ccc32)c1)C1CC1`, the growth was 51.7% with SK-MEL-2 melanoma; 46.4% with EKVX NSCLC; 21% in the experiment with UO-31 renal; 65% with TK-10 renal; 21.3% in the experiment with ACHN renal; 18.9% in the experiment with CAKI-1 renal. Besides, the growth in the experiment on A498 renal is 30.6%; with CCRF-CEM leukemia, 23.6%; in the experiment with MOLT-4 leukemia it was 13.7%.

As to `CCN(CC)c1ccnc(CNCCSC(c2ccccc2)(c2ccccc2)c2ccc(C)cc2)c1`, the growth is -92% (active) with SK-MEL-2 melanoma; -84.9% (active) in the experiment on EKVX NSCLC; -20.8% (active) in the experiment with UO-31 renal; -85.7% (active) in the experiment with TK-10 renal; -53% (active) with ACHN renal; -92.3% (active) in the experiment on CAKI-1 renal. For the same molecule, the growth in the experiment with A498 renal is -96.8% (active); in the experiment on CCRF-CEM leukemia, -40.9% (active); in the experiment with MOLT-4 leukemia, -30.9% (active).

In the case of `CCCCCCCCOc1cccc(S(=O)(=O)Nc2ccc(C)cc2C(=O)O)c1`, the growth with SK-MEL-2 melanoma is 89.7%; in the experiment with EKVX NSCLC it was 92.8%; in the experiment on UO-31 renal it was 85.9%; in the experiment on TK-10 renal, 102%; in the experiment on ACHN renal, 98.1%; in the experiment on CAKI-1 renal, 85.8%. In addition, the growth with A498 renal is 107%; in the experiment with CCRF-CEM leukemia, 72.5%; in the experiment on MOLT-4 leukemia, 90.5%.

On to `C#CCOc1ccc(/C=N/Nc2nc(-c3cc4cc(OC)ccc4oc3=O)cs2)cc1OC`, for which the growth with SK-MEL-2 melanoma was 55.2%; with EKVX NSCLC, 43.5%; with UO-31 renal, 87.7%; in the experiment with TK-10 renal, 89.5%; in the experiment with ACHN renal it was 40.2%; in the experiment on CAKI-1 renal, 39.2%. In addition, the values for the growth with A498 renal, in the experiment on CCRF-CEM leukemia and in the experiment with MOLT-4 leukemia were 78.7%, 66.3% and 63.9%, respectively.

Take `CCCCSc1nc(NCCc2c[nH]c3ccccc23)c(C#N)c(-c2ccccc2)n1`: the growth with SK-MEL-2 melanoma was 74%; in the experiment on EKVX NSCLC, 32.9%; in the experiment with UO-31 renal, 45.5%; in the experiment on TK-10 renal it was 74.3%; with ACHN renal, 43.2%; with CAKI-1 renal, 35.2%. Further, the growth with A498 renal is 61.8%; in the experiment on CCRF-CEM leukemia it was 8.29% (active); with MOLT-4 leukemia it was 13.8%.

Consider `Cn1cc(-c2cc(N)n3nc(-c4cn(C)c5ccc(Cl)cc45)cc3n2)c2ccccc21`, for which the growth in the experiment on SK-MEL-2 melanoma is 114%; with EKVX NSCLC, 104%; with UO-31 renal, 107%; with TK-10 renal, 79.3%; in the experiment with ACHN renal it was 100%; with CAKI-1 renal, 95.4%. For the same molecule, the growth with A498 renal was 101%; in the experiment on CCRF-CEM leukemia, 115%; with MOLT-4 leukemia it was 104%.

Turning to `COc1cc(-c2cc(-c3cccc(OCC(=O)O)c3)[nH]c(=O)c2C#N)cc(OC)c1OC`, the growth in the experiment on SK-MEL-2 melanoma was 132%; in the experiment with EKVX NSCLC, 91.8%; in the experiment on UO-31 renal, 81.8%; in the experiment with TK-10 renal it was 102%; in the experiment with ACHN renal it was 97%; with CAKI-1 renal, 82.2%. The results for the growth in the experiment on A498 renal, with CCRF-CEM leukemia and in the experiment with MOLT-4 leukemia were 101%, 93.7% and 85.9%, respectively.

Consider `COc1ccc2cc([C@H](C)C(=O)N/N=C/c3ccc(Br)cc3)ccc2c1`, for which the growth is 109% in the experiment on SK-MEL-2 melanoma; 94.2% with EKVX NSCLC; 83.3% in the experiment on UO-31 renal; 101% in the experiment with TK-10 renal; 106% with ACHN renal; 87.2% in the experiment on CAKI-1 renal. In addition, the growth is 107% in the experiment with A498 renal, 101% with CCRF-CEM leukemia and 86.6% in the experiment with MOLT-4 leukemia.

On to `Brc1ccc(-c2n(Cc3ccc4ccccc4c3)c(-c3ccccc3)c(-c3ccccc3)[n+]2Cc2ccc3ccccc3c2)cc1`, for which the growth in the experiment with SK-MEL-2 melanoma is -90.1% (active); with EKVX NSCLC it was -86.7% (active); with UO-31 renal, -79% (active); with TK-10 renal it was -92.5% (active); in the experiment on ACHN renal it was -100% (active); with CAKI-1 renal, -97% (active). The growth was -94% (active) in the experiment with A498 renal, -10.5% (active) in the experiment on CCRF-CEM leukemia and -5.89% (active) in the experiment with MOLT-4 leukemia.

As to `Cc1cc(C)cc(C(=O)Nc2cccc(-c3cn(-c4ccc(S(N)(=O)=O)cc4)nn3)c2)c1`, the growth was 12.8% with SK-MEL-2 melanoma; 55.7% in the experiment with EKVX NSCLC; 68.2% with UO-31 renal; -9.72% (active) in the experiment on TK-10 renal; 22.5% in the experiment with ACHN renal; 59.7% in the experiment with CAKI-1 renal. For the same molecule, the growth was -13.4% (active) in the experiment on A498 renal, 30.4% in the experiment with CCRF-CEM leukemia and 25.3% with MOLT-4 leukemia.

Regarding `COc1ccc(-c2nc(SC(C)C)nc(NCCc3c[nH]c4ccccc34)c2C#N)cc1`, the growth in the experiment on SK-MEL-2 melanoma was 74.6%; in the experiment on EKVX NSCLC, 30.4%; in the experiment on UO-31 renal, 40%; in the experiment with TK-10 renal, 90.6%; in the experiment with ACHN renal, 48.9%; with CAKI-1 renal, 43%. Moreover, the growth in the experiment with A498 renal was 65.9%; with CCRF-CEM leukemia, 18.5%; with MOLT-4 leukemia, 18.1%.

For the molecule `COc1ccc(-c2nc(SCC(C)C)nc(NCCc3c[nH]c4ccccc34)c2C#N)cc1`, the growth in the experiment on SK-MEL-2 melanoma was 80.9%; in the experiment on EKVX NSCLC it was 40.5%; in the experiment on UO-31 renal, 57.2%; in the experiment with TK-10 renal it was 120%; in the experiment on ACHN renal, 69.5%; in the experiment on CAKI-1 renal, 54.1%. Further, the growth in the experiment on A498 renal was 97.4%; in the experiment on CCRF-CEM leukemia, 36.2%; in the experiment with MOLT-4 leukemia, 40.4%.

Regarding `COc1ccc(-c2ccnc(SCc3cc4cc(Cl)ccc4[nH]c3=O)n2)cc1`, the growth in the experiment on SK-MEL-2 melanoma is 99%; in the experiment with EKVX NSCLC it was 57.1%; in the experiment with UO-31 renal, 79.1%; in the experiment on TK-10 renal, 19.5%; in the experiment on ACHN renal, 55%; in the experiment on CAKI-1 renal it was 26.2%. Also, the growth in the experiment on A498 renal was 41.6%; in the experiment on CCRF-CEM leukemia it was 79.1%; in the experiment on MOLT-4 leukemia, 93.6%.

`Cc1ccc(C(SCCNCc2cc(N(C)C)ccn2)(c2ccccc2)c2ccccc2)cc1`: the growth is -36.3% (active) in the experiment with SK-MEL-2 melanoma; -24.8% (active) with EKVX NSCLC; 8.42% (active) in the experiment with UO-31 renal; -4.26% (active) in the experiment on TK-10 renal; 3.79% (active) in the experiment with ACHN renal; -10.4% (active) with CAKI-1 renal. The growth with A498 renal is -43.8% (active); in the experiment on CCRF-CEM leukemia it was -3.65% (active); with MOLT-4 leukemia it was 8% (active).

The values are drawn from PubChem BioAssay (NCI).
